Measurements from the supplement of paper PMC6089552.
The whole screen tested about 3,200 compounds, of which about 300 (9.4%) showed activity. The sample holds actives, similar compounds and a random draw of the others, so the mix is not that of the screen.

System: A673/TR/shEF
Experiment: cell viability (LOESS-normalised, relative to median of negative controls) (log2 ratio); higher = more viable cells (less compound effect), active = hit call of the paper (over 3 MAD below the median)
Conditions: treatment time: 72 h
Method in brief: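 A673/TR/shEF Ewing sarcoma cells (1,500 per well, 384-well plates) were grown with or without doxycycline to induce EWS-FLI1 shRNA knockdown, starting 24 h before compounds. Library compounds at two or more concentrations, with DMSO controls, were added for three days. Cell viability was read by CellTiter-Glo luminescence on an Envision reader, then LOESS-corrected per plate, divided by the median of negative controls and log2-transformed. Hits were wells at least three median absolute deviations from the median of all screened wells.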

[1] = 0.25 µM, library screen: screen1, EWS-FLI1 expression: high (no doxycycline)
[2] = 0.25 µM, library screen: screen1, EWS-FLI1 expression: low (doxycycline-induced shRNA knockdown)
[3] = 2.5 µM, library screen: screen1, EWS-FLI1 expression: high (no doxycycline)
[4] = 2.5 µM, library screen: screen1, EWS-FLI1 expression: low (doxycycline-induced shRNA knockdown)
[5] = 0.103 µM, library screen: screen3, EWS-FLI1 expression: high (no doxycycline)
[6] = 0.103 µM, library screen: screen3, EWS-FLI1 expression: low (doxycycline-induced shRNA knockdown)
[7] = 0.308 µM, library screen: screen3, EWS-FLI1 expression: high (no doxycycline)
[8] = 0.308 µM, library screen: screen3, EWS-FLI1 expression: low (doxycycline-induced shRNA knockdown)
[9] = 0.926 µM, library screen: screen3, EWS-FLI1 expression: high (no doxycycline)
[10] = 0.926 µM, library screen: screen3, EWS-FLI1 expression: low (doxycycline-induced shRNA knockdown)
[11] = 2.8 µM, library screen: screen3, EWS-FLI1 expression: high (no doxycycline)
[12] = 2.8 µM, library screen: screen3, EWS-FLI1 expression: low (doxycycline-induced shRNA knockdown)
[13] = 8.3 µM, library screen: screen3, EWS-FLI1 expression: high (no doxycycline)
[14] = 8.3 µM, library screen: screen3, EWS-FLI1 expression: low (doxycycline-induced shRNA knockdown)
[15] = 25 µM, library screen: screen3, EWS-FLI1 expression: high (no doxycycline)
[16] = 25 µM, library screen: screen3, EWS-FLI1 expression: low (doxycycline-induced shRNA knockdown)
[17] = 0.25 µM, library screen: screen2, EWS-FLI1 expression: high (no doxycycline)
[18] = 0.25 µM, library screen: screen2, EWS-FLI1 expression: low (doxycycline-induced shRNA knockdown)
[19] = 2.5 µM, library screen: screen2, EWS-FLI1 expression: high (no doxycycline)
[20] = 2.5 µM, library screen: screen2, EWS-FLI1 expression: low (doxycycline-induced shRNA knockdown)

Q: For `COc1ccc(-c2cc(=O)c3c(OC)cc(OC)cc3o2)cc1`, which “cell viability (log2)” value [1] is on record?
A: 0.0279 (inactive)

Q: What about the “cell viability (log2)” value [2] of the same compound?
A: 0.0681 (inactive)

Q: And the “cell viability (log2)” value [3]?
A: 0.0807 (inactive)

Q: And the “cell viability (log2)” value [4]?
A: 0.22 (inactive)

Q: How did the “cell viability (log2)” value [1] turn out when `CC(=O)Oc1cc(C)c2c(c1C(OC(C)=O)OC(C)=O)Oc1c(c(C)c(OC(C)=O)c3c1C(OC(C)=O)OC3=O)OC2=O` (stereo unspecified) was run?
A: 0.0407 (inactive)

Q: What about the “cell viability (log2)” value [2] of the same compound?
A: 0.0968 (inactive)

Q: What about the “cell viability (log2)” value [3] of the same compound?
A: 0.0425 (inactive)

Q: What about the “cell viability (log2)” value [4] of the same compound?
A: 0.133 (inactive)

Q: `CC1(C)CC[C@]2(C)CC[C@]3(C)C(=CC[C@@H]4[C@@]5(C)CC[C@H](O)C(C)(C)[C@@H]5CC[C@]43C)[C@@H]2C1` was tested. Which “cell viability (log2)” value [1] did it give?
A: 0.0903 (inactive)

Q: What about the “cell viability (log2)” value [2] of the same compound?
A: 0.0065 (inactive)

Q: What about the “cell viability (log2)” value [3] of the same compound?
A: 0.1 (inactive)

Q: What about the “cell viability (log2)” value [4] of the same compound?
A: 0.118 (inactive)

Q: What does the source list for `COC1=C[C@@H](C)[C@@H]2C[C@H]3OC(=O)C[C@H]4C(C)=C(OC)C(=O)[C@H]([C@@]2(C)C1=O)[C@@]34C`?
A: cell viability (log2) [1]: 0.0742 (inactive); cell viability (log2) [2]: 0.006 (inactive); cell viability (log2) [3]: 0.146 (inactive); cell viability (log2) [4]: 0.0264 (inactive)

Q: Which results are given for `Cc1ccc(C(=O)Nc2ccc(CN3CCN(C)CC3)c(C(F)(F)F)c2)cc1C#Cc1cnc2cccnn12`?
A: cell viability (log2) [5]: -0.0141 (inactive); cell viability (log2) [6]: 0.111 (inactive); cell viability (log2) [7]: -0.0138 (inactive); cell viability (log2) [8]: 0.169 (inactive); cell viability (log2) [9]: -0.202 (active); cell viability (log2) [10]: 0.218; cell viability (log2) [11]: -0.252 (active); cell viability (log2) [12]: 0.093 (inactive); cell viability (log2) [13]: -0.655 (active); cell viability (log2) [14]: -0.442 (active); cell viability (log2) [15]: -1.59 (active); cell viability (log2) [16]: -1.35 (active)

Q: With `CC(C)c1c(O)ccc2c1CCC1[C@@](C)(C(=O)O)CCC[C@]21C` (stereo partly specified) as the compound, how does the “cell viability (log2)” value [1] read?
A: 0.0397 (inactive)

Q: What about the “cell viability (log2)” value [2] of the same compound?
A: 0.152 (inactive)

Q: What about the “cell viability (log2)” value [3] of the same compound?
A: 0.0988 (inactive)

Q: And the “cell viability (log2)” value [4]?
A: 0.234 (inactive)

Q: How did the “cell viability (log2)” value [1] turn out when `C=C(C)/C=C1/C=CC(=O)C(C)=C1` was run?
A: 0.0888 (inactive)

Q: What about the “cell viability (log2)” value [2] of the same compound?
A: 0.0664 (inactive)

Q: What about the “cell viability (log2)” value [3] of the same compound?
A: 0.0231 (inactive)

Q: And the “cell viability (log2)” value [4]?
A: 0.158 (inactive)

Q: `CCCSc1ccc2nc(NC(=O)OC)[nH]c2c1` was tested. Which “cell viability (log2)” value (0.025 µM, library screen: screen2, EWS-FLI1 expression: high (no doxycycline)) did it give?
A: 0.0864 (inactive)

Q: And the “cell viability (log2)” value (0.025 µM, library screen: screen2, EWS-FLI1 expression: low (doxycycline-induced shRNA knockdown))?
A: 0.0115 (inactive)

Q: What about the “cell viability (log2)” value [5] of the same compound?
A: 0.197 (inactive)

Q: And the “cell viability (log2)” value [6]?
A: -0.0327 (inactive)

Q: And the “cell viability (log2)” value [1]?
A: -0.206 (active)

Q: What about the “cell viability (log2)” value [2] of the same compound?
A: -0.0499 (inactive)

Q: And the “cell viability (log2)” value [17]?
A: 0.0348 (inactive)

Q: What about the “cell viability (log2)” value [18] of the same compound?
A: 0.051 (inactive)

Q: And the “cell viability (log2)” value [7]?
A: 0.0506 (inactive)

Q: What about the “cell viability (log2)” value [8] of the same compound?
A: 0.123 (inactive)

Q: And the “cell viability (log2)” value [9]?
A: 0.0609 (inactive)

Q: What about the “cell viability (log2)” value [10] of the same compound?
A: 0.0788 (inactive)

Q: And the “cell viability (log2)” value [3]?
A: -1.99 (active)

Q: And the “cell viability (log2)” value [4]?
A: -1.04 (active)

Q: And the “cell viability (log2)” value [19]?
A: 0.158 (inactive)

Q: What about the “cell viability (log2)” value [20] of the same compound?
A: 0.0631 (inactive)

Q: And the “cell viability (log2)” value [11]?
A: -0.524 (active)

Q: What about the “cell viability (log2)” value [12] of the same compound?
A: 0.00738 (inactive)

Q: And the “cell viability (log2)” value [13]?
A: -1.81 (active)

Q: And the “cell viability (log2)” value [14]?
A: -0.886 (active)

Q: And the “cell viability (log2)” value (25 µM, library screen: screen2, EWS-FLI1 expression: high (no doxycycline))?
A: -1.74 (active)

Q: And the “cell viability (log2)” value (25 µM, library screen: screen2, EWS-FLI1 expression: low (doxycycline-induced shRNA knockdown))?
A: -0.157 (active)

Q: And the “cell viability (log2)” value [15]?
A: -2.99 (active)

Q: And the “cell viability (log2)” value [16]?
A: -1.16 (active)

Q: For `CCCOc1ccc2nc(NC(=O)OC)[nH]c2c1`, which “cell viability (log2)” value [1] is on record?
A: 0.0532 (inactive)

Q: What about the “cell viability (log2)” value [2] of the same compound?
A: 0.106 (inactive)

Q: And the “cell viability (log2)” value [3]?
A: -0.659 (active)

Q: And the “cell viability (log2)” value [4]?
A: -0.0137 (inactive)

Q: What does the source list for `CCCCOc1ccc(CC(=O)NO)cc1`?
A: cell viability (log2) [1]: 0.0397 (inactive); cell viability (log2) [2]: 0.0519 (inactive); cell viability (log2) [3]: 0.124 (inactive); cell viability (log2) [4]: 0.116 (inactive)

Q: What does the source list for `O=c1cccc2c([C@H]3Oc4cc(O)cc(O)c4C[C@H]3O)cc(O)c(O)c2c1O`?
A: cell viability (log2) [1]: 0.06 (inactive); cell viability (log2) [2]: 0.00163 (inactive); cell viability (log2) [3]: 0.108 (inactive); cell viability (log2) [4]: 0.0999 (inactive)

Q: For `N#C/C(=C\c1cc(Cl)cc(Cl)c1)c1cccnc1`, which “cell viability (log2)” value (0.025 µM, library screen: screen1, EWS-FLI1 expression: high (no doxycycline)) is on record?
A: 0.0512 (inactive)

Q: And the “cell viability (log2)” value (0.025 µM, library screen: screen1, EWS-FLI1 expression: low (doxycycline-induced shRNA knockdown))?
A: 0.0254 (inactive)

Q: What about the “cell viability (log2)” value [1] of the same compound?
A: 0.126 (inactive)

Q: And the “cell viability (log2)” value [2]?
A: 0.0849 (inactive)

Q: And the “cell viability (log2)” value [3]?
A: 0.0839 (inactive)

Q: And the “cell viability (log2)” value [4]?
A: 0.0837 (inactive)

Q: And the “cell viability (log2)” value (25 µM, library screen: screen1, EWS-FLI1 expression: high (no doxycycline))?
A: -0.0133 (inactive)

Q: What about the “cell viability (log2)” value (25 µM, library screen: screen1, EWS-FLI1 expression: low (doxycycline-induced shRNA knockdown)) of the same compound?
A: 0.21 (inactive)

Q: What does the source list for `CC(C)c1ccc2c(c1)CC[C@@]1(C)[C@](C)(C(N)=O)CCC[C@]21C`?
A: cell viability (log2) [1]: 0.0259 (inactive); cell viability (log2) [2]: 0.0473 (inactive); cell viability (log2) [3]: 0.108 (inactive); cell viability (log2) [4]: 0.0563 (inactive)

Q: What does the source list for `CC(=O)O[C@H]1CC[C@@]2(C)C(CC[C@]3(C)C2CC=C2C4CC(C)(C)CC[C@]4(C)CCC23C)C1(C)C` (stereo partly specified)?
A: cell viability (log2) [1]: 0.05 (inactive); cell viability (log2) [2]: 0.112 (inactive); cell viability (log2) [3]: 0.0854 (inactive); cell viability (log2) [4]: 0.111 (inactive)

Q: How did the “cell viability (log2)” value [1] turn out when `COc1ccc(OC)c(CN2CCN(Cc3ccc(OC)c(OC)c3)CC2)c1` was run?
A: 0.114 (inactive)

Q: What about the “cell viability (log2)” value [2] of the same compound?
A: 0.0365 (inactive)

Q: What about the “cell viability (log2)” value [3] of the same compound?
A: 0.174 (inactive)

Q: And the “cell viability (log2)” value [4]?
A: 0.0479 (inactive)

Q: What does the source list for `COc1ccc(OC)c(CN2CCN(Cc3ccccc3OC)CC2)c1`?
A: cell viability (log2) [1]: 0.101 (inactive); cell viability (log2) [2]: 0.0584 (inactive); cell viability (log2) [3]: 0.0952 (inactive); cell viability (log2) [4]: 0.0149 (inactive)

Q: What does the source list for `COc1ccc(OC)c(CN2CCN(Cc3cc(OC)c(OC)cc3OC)CC2)c1`?
A: cell viability (log2) [1]: -0.103 (active); cell viability (log2) [2]: 0.113 (inactive); cell viability (log2) [3]: 0.0261 (inactive); cell viability (log2) [4]: -0.0111 (inactive)

Q: For `COc1ccc(CN2CCN(Cc3ccc(OC)c(OC)c3OC)CC2)c(OC)c1`, which “cell viability (log2)” value [1] is on record?
A: 0.0664 (inactive)

Q: And the “cell viability (log2)” value [2]?
A: 0.0443 (inactive)

Q: And the “cell viability (log2)” value [3]?
A: 0.0638 (inactive)

Q: And the “cell viability (log2)” value [4]?
A: 0.0995 (inactive)

Q: Which results are given for `CC(C)[C@H](NC(=O)OCc1ccccc1)C(=O)N[C@H](C=O)Cc1ccccc1`?
A: cell viability (log2) [17]: 0.0586 (inactive); cell viability (log2) [18]: 0.0917 (inactive); cell viability (log2) [19]: 0.108 (inactive); cell viability (log2) [20]: 0.155 (inactive)

Q: With `O=C(N[C@@H](Cc1ccccc1)C(=O)CCl)OCc1ccccc1` as the compound, how does the “cell viability (log2)” value [17] read?
A: 0.163 (inactive)

Q: And the “cell viability (log2)” value [18]?
A: 0.156 (inactive)

Q: And the “cell viability (log2)” value [19]?
A: -0.218 (active)

Q: What about the “cell viability (log2)” value [20] of the same compound?
A: 0.0216 (inactive)

Q: What does the source list for `Cc1ccc(S(=O)(=O)N[C@@H](Cc2ccccc2)C(=O)CCl)cc1`?
A: cell viability (log2) [17]: 0.00163 (inactive); cell viability (log2) [18]: 0.0223 (inactive); cell viability (log2) [19]: 0.0887 (inactive); cell viability (log2) [20]: 0.111 (inactive)
